Source: PMC8384837, “Expanding the binding specificity for RNA recognition by a PUF domain”
Changes are numbered by the printed parent chain.

Columns and labels:
Experiment in all cases: yeast three-hybrid, YBZ-1, SC-Leu-His + 0.5 mM 3-AT, 4 days
Details in all cases: tags: N-Gal4 AD-HA kept; label: inside an RPR1-promoter hybrid RNA with tandem MS2 sites; ssRNA
[1] = target: PUM1 PUF domain R3-ARA (Homo sapiens, UniProt Q14671 828-1176, C935A;Q939A)
How it was run: (§1)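 The interaction score is the log change in variant frequency from input to selection. Scores were computed in log2 with a pseudocount of 1 for absent variants, using Illumina sequencing of PCR-amplified repeat regions. The input came from four days on SC-Leu and the selection from four days on SC-Leu-His + 0.5 mM 3-AT. The cells were strain YBZ-1 (LexA–MS2 coat fusion, HIS3 reporter) co-expressing Pumilio-1 PUF domain libraries and matching RNA elements from a centromeric plasmid.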

[2] = target: PUM1 PUF domain R1-NWS (Homo sapiens, UniProt Q14671 828-1176, S863N;R864W;Q867S)
How it was run: as §1

[3] = target: PUM1 PUF domain R1-QVK (Homo sapiens, UniProt Q14671 828-1176, S863Q;R864V;Q867K)
How it was run: as §1

[4] = target: T1, PUM1 PUF domain R6-CYV (Homo sapiens, UniProt Q14671 828-1176, N1043C;Q1047V)
T1 sequence: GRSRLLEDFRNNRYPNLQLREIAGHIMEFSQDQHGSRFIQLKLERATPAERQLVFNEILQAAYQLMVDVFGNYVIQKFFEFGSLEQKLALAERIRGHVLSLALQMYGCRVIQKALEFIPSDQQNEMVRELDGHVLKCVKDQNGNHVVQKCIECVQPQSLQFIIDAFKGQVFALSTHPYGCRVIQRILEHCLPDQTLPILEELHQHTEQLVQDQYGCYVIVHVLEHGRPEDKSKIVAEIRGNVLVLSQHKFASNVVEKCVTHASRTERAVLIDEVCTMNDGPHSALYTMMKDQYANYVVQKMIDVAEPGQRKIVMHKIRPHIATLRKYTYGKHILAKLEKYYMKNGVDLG
How it was run: as §1

[5] = target: PUM1 PUF domain R4-SNL (Homo sapiens, UniProt Q14671 828-1176, N971S;H972N;Q975L)
How it was run: as §1

[6] = target: PUM1 PUF domain R3-VYF (Homo sapiens, UniProt Q14671 828-1176, C935V;R936Y;Q939F)
How it was run: as §1

[7] = target: T2, PUM1 PUF domain R6-GHS (Homo sapiens, UniProt Q14671 828-1176, N1043G;Y1044H;Q1047S)
T2 sequence: T1 sequence with C216G, Y217H, V220S
How it was run: as §1

## GGCUAGAACUAGUGGAUCCCCCGGCGCCCGGCGGCUCGAGCCCGGGUAAGUGUAAGUAGUCUGCAUGCCGCCGGGCGCCAUGCCUGCAGGUCGACUCUAGAAAACAUG
[1]
  binding signal: 1.03 log2 enrichment (interaction score)

## GGCUAGAACUAGUGGAUCCCCCGGCGCCCGGCGGCUCGAGCCCGGGUAAGUGUAAAUUGUCUGCAUGCCGCCGGGCGCCAUGCCUGCAGGUCGACUCUAGAAAACAUG
[2]
  binding signal: 5.3 log2 enrichment (interaction score)
[3]
  binding signal: 0.46 log2 enrichment (interaction score)

## GGCUAGAACUAGUGGAUCCCCCGGCGCCCGGCGGCUCGAGCCCGGGUAAGUGUAAAUAGUCUGCAUGCCGCCGGGCGCCAUGCCUGCAGGUCGACUCUAGAAAACAUG
[4]
  binding signal: 0.52 log2 enrichment (interaction score)
[5]
  binding signal: 2.52 log2 enrichment (interaction score)
[6]
  binding signal: 5.15 log2 enrichment (interaction score)
[7]
  binding signal: 0.45 log2 enrichment (interaction score)
[1]
  binding signal: 3.97 log2 enrichment (interaction score)
